Results on seven molecules are retold here after PubChem BioAssay (EPA / NIEHS).

Test [1] is described as follows: BSK_CASM3C_SRB: Viability Assessment in the BioMAP Diversity Plus: CASM3C Assay (AID 2283050).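 Also: cells exposed to compound for 24 h.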 The conditions noted are these: primary human coronary artery smooth muscle cells.
Read-out in test [2]: Thrombomodulin, THBD (gene 7056)
The test can be described thus: BSK_CASM3C_Thrombomodulin: BioMAP Diversity Plus: CASM3C Assay for Thrombomodulin Biomarker Activity (AID 2283051).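 Also: thrombomodulin protein level measured by ELISA 24 h after dosing.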 The settings on record: primary human coronary artery smooth muscle cells; actives raise or lower the signal.

Read-out in test [3]: Tissue Factor, F3 (gene 2152)
The test can be described thus: BSK_CASM3C_TissueFactor: BioMAP Diversity Plus: CASM3C Assay for Tissue Factor Biomarker Activity (AID 2283052).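 Also: cell surface tissue factor protein level read by ELISA.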 The conditions noted are these: primary human coronary artery smooth muscle cells; actives raise or lower the signal.

Read-out in test [4]: Urokinase-type plasminogen activator receptor (uPAR), PLAUR (gene 5329)
The test can be described thus: BSK_CASM3C_uPAR: BioMAP Diversity Plus: CASM3C Assay for Urokinase-type plasminogen activator receptor (uPAR) Biomarker Activity (AID 2283054).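 Also: cell-surface uPAR protein level quantified by ELISA.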 The conditions noted are these: primary human coronary artery smooth muscle cells; actives raise or lower the signal.

Read-out in test [5]: Vascular cell adhesion molecule 1 (VCAM1), VCAM1 (gene 7412)
The test can be described thus: BSK_CASM3C_VCAM1: BioMAP Diversity Plus: CASM3C Assay for Vascular cell adhesion molecule 1 (VCAM1) Biomarker Activity (AID 2283055).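 Also: VCAM-1 protein level quantified by ELISA on the cells.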 The conditions noted are these: primary human coronary artery smooth muscle cells; actives raise or lower the signal.

Read-out in test [6]: Collagen III, COL3A1 (gene 1281)
The test can be described thus: BSK_hDFCGF_CollagenIII: BioMAP Diversity Plus: hDFCGF Assay for Collagen III Biomarker Activity (AID 2283056). The settings on record: primary human foreskin fibroblasts; actives raise or lower the signal. In short, it runs like this: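 Cells: human foreskin fibroblasts, primary. Dosing followed by 24 h incubation, then ELISA for collagen III. Both increases and decreases scored relative to DMSO.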

Read-out in test [7]: Epidermal growth factor receptor (EGFR), EGFR (gene 1956)
The test can be described thus: BSK_hDFCGF_EGFR: BioMAP Diversity Plus: hDFCGF Assay for Epidermal growth factor receptor (EGFR) Biomarker Activity (AID 2283057). The settings on record: primary human foreskin fibroblasts; actives raise or lower the signal. In short, it runs like this:
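hDFCGF system, primary human foreskin fibroblasts; compound 24 h; EGFR measured by ELISA; DMSO = negative control/baseline; bidirectional fitting.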

Read-out in test [8]: Interleukin-8 (IL8), CXCL8 (gene 3576)
The test can be described thus: BSK_hDFCGF_IL8: BioMAP Diversity Plus: hDFCGF Assay for Interleukin-8 (IL8) Biomarker Activity (AID 2283058). The settings on record: primary human foreskin fibroblasts; actives raise or lower the signal. In a few lines: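 IL-8 levels from compound-treated primary human fibroblasts were read by ELISA at 24 h, with DMSO serving as baseline for bidirectional fitting.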

Test [9] is described as follows: BSK_hDFCGF_Proliferation: Cell Proliferation Assessment in the BioMAP Diversity Plus: hDFCGF Assay (AID 2283059).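 Also: curves fitted for both rise and fall of signal versus DMSO baseline.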 The settings on record: primary human foreskin fibroblasts. In short, it runs like this:
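Steps: dose primary human dermal fibroblasts (foreskin); […] fix in 10% TCA; stain with 0.1% SRB; read 560 nm; fit gain or loss of signal against DMSO.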

Read-out in test [10]: Macrophage colony-stimulating factor (MCSF), CSF1 (gene 1435)
The test can be described thus: BSK_hDFCGF_MCSF: BioMAP Diversity Plus: hDFCGF Assay for Macrophage colony-stimulating factor (MCSF) Biomarker Activity (AID 2283060). The conditions noted are these: primary human foreskin fibroblasts; actives raise or lower the signal. In a few lines:
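M-CSF levels, determined by ELISA, are taken at 24 h after dosing human skin fibroblasts. Responses in either direction are fitted with DMSO serving as the baseline.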

A short description of test [11]: BSK_hDFCGF_SRB: Viability Assessment in the BioMAP Diversity Plus: hDFCGF Assay (AID 2283061).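 Also: cells exposed to compound for 24 h before the read.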 The settings on record: primary human foreskin fibroblasts. In a few lines:
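Cells were dosed with test chemical, cultured 24 h, fixed with 10% TCA, then stained with 0.1% SRB and read at 560 nm. The fibroblasts were human foreskin primary cells, and DMSO served as baseline.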

Read-out in test [12]: TIMP metallopeptidase inhibitor 1 (TIMP1), TIMP1 (gene 7076)
The test can be described thus: BSK_hDFCGF_TIMP1: BioMAP Diversity Plus: hDFCGF Assay for TIMP metallopeptidase inhibitor 1 (TIMP1) Biomarker Activity (AID 2283062). The settings on record: primary human foreskin fibroblasts; actives raise or lower the signal. In short, it runs like this:
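Fibroblasts from human foreskin are treated with test chemical and harvested at 24 h. TIMP-1 is quantified by ELISA, and gain or loss of signal is scored against DMSO.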

Read-out in test [13]: Monokine induced gamma interferon (MIG), CXCL9 (gene 4283)
The test can be described thus: BSK_hDFCGF_MIG: BioMAP Diversity Plus: hDFCGF Assay for Monokine induced gamma interferon (MIG) Biomarker Activity (AID 2283063). The settings on record: primary human foreskin fibroblasts; actives raise or lower the signal. In a few lines: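 MIG signal, determined by ELISA, reflects 24 h chemical exposure of human skin primary fibroblasts. DMSO serves as negative control and baseline.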

Read-out in test [14]: Matrix Metallopeptidase 1 (MMP1), MMP1 (gene 4312)
The test can be described thus: BSK_hDFCGF_MMP1: BioMAP Diversity Plus: hDFCGF Assay for Matrix Metallopeptidase 1 (MMP1) Biomarker Activity (AID 2283064). The conditions noted are these: primary human foreskin fibroblasts; actives raise or lower the signal. In short, it runs like this:
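Primary human foreskin fibroblasts exposed to chemicals for 24 h; MMP1 measured by ELISA. Cytotoxicity tracked by SRB staining in parallel cultures; bidirectional fit relative to DMSO.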

Read-out in test [15]: Vascular cell adhesion molecule 1 (VCAM1), VCAM1 (gene 7412)
The test can be described thus: BSK_hDFCGF_VCAM1: BioMAP Diversity Plus: hDFCGF Assay for Vascular cell adhesion molecule 1 (VCAM1) Biomarker Activity (AID 2283065).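 As to AC50: VCAM-1 protein level quantified by ELISA after 24 h chemical exposure.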 The settings on record: primary human foreskin fibroblasts; actives raise or lower the signal. In a few lines:
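Cells are dosed, cultured for 24 h, then VCAM-1 is quantified by ELISA; signal increases and decreases are both fitted relative to DMSO.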

Read-out in test [16]: Interferon-gamma inducible Protein 10 (IP10), CXCL10 (gene 3627)
The test can be described thus: BSK_KF3CT_IP10: BioMAP Diversity Plus: KF3CT Assay for Interferon-gamma inducible Protein 10 (IP10) Biomarker Activity (AID 2283068). The conditions noted are these: primary human keratinocytes with fibroblasts; actives raise or lower the signal. In a few lines:
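KF3CT co-culture (keratinocytes + foreskin fibroblasts), 24 h compound, IP-10 by ELISA; bidirectional fit vs DMSO baseline.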

Test [17] is described as follows: BSK_KF3CT_SRB: Viability Assessment in the BioMAP Diversity Plus: KF3CT Assay (AID 2283069).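 Also: total protein by sulforhodamine B staining as a cytotoxicity measure; fitted for both signal gain and loss against DMSO baseline.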 The conditions noted are these: primary human keratinocytes with fibroblasts. In a few lines: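 Human keratinocyte and foreskin fibroblast co-culture exposed to chemical for 24 h. Total protein measured in parallel cultures by 0.1% sulforhodamine B staining after 10% TCA fixation, read at 560 nm; bidirectional fit relative to DMSO.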

Read-out in test [18]: Intercellular Adhesion Molecule 1 (ICAM1), ICAM1 (gene 3383)
The test can be described thus: BSK_KF3CT_ICAM1: BioMAP Diversity Plus: KF3CT Assay for Intercellular Adhesion Molecule 1 (ICAM1) Biomarker Activity (AID 2283067). The conditions noted are these: primary human keratinocytes with fibroblasts; actives raise or lower the signal. In a few lines: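 Dose the keratinocyte/fibroblast co-culture, wait 24 h, measure ICAM-1 by ELISA, then fit increases or decreases against DMSO. Cytotoxicity is checked in parallel cultures by SRB total-protein staining.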

SMILES strings stand for the structures. The source made the active and inactive calls. The calls were made as follows: active = hit-call score of the fitted dose curve at least 0.9, where 1 is the maximum; inactive = score below 0.9.

The term AC50 denotes the concentration at which the activity in the assay is half-maximal. In the case of `CCOc1nc(NC)nc(NC(=O)NS(=O)(=O)c2ccccc2C(=O)OC)n1`, the outcome in test [1], in [2], in test [3], in test [4], in [5] and in [6] was inactive. Further, the result in test [7], in test [8], in [9], in test [10], in test [11] and in test [13] was inactive. For the same molecule, the outcome in [15] and in [17] was inactive. Besides, the values for the AC50 in test [12], in test [14] and in test [16] were 25.5 µM (active), 20 µM (active) and 20 µM (active), respectively.

Take `CCc1ccc(C(=O)NN(C(=O)c2cc(C)cc(C)c2)C(C)(C)C)cc1`: the outcome in test [1], in test [2], in test [3], in test [4], in [5] and in test [6] was inactive. The result in test [7], in [8], in test [9], in test [10], in test [11] and in test [12] was inactive. In addition, the result in test [13], in [14], in [15], in [16] and in test [17] was inactive.

With `CC1(C)C(C=C(Cl)Cl)C1C(=O)OC(C#N)c1ccc(F)c(Oc2ccccc2)c1` (stereo not given), the outcome in [1], in [3], in [4], in [5], in test [8] and in test [10] was inactive. The outcome in test [12], in [13], in test [14], in [15], in test [16] and in test [17] was inactive. The AC50 in test [2] is 33.8 µM (active); in test [6], 0.189 µM (active); in test [7] it was 3.84 µM (active); in test [9] it was 13.2 µM (active); in test [11], 31.1 µM (active).

As for `O=C(Nc1ccccc1)Nc1cnns1`, the result in test [1], in [2], in test [3], in [4], in test [5] and in [6] was inactive. The outcome in [7], in test [8], in test [9], in [10], in test [11] and in test [12] was inactive. In addition, the result in [13], in test [14], in test [15], in test [18], in test [16] and in [17] was inactive.

Regarding `CC(C)N(C(=O)COc1nnc(C(F)(F)F)s1)c1ccc(F)cc1`, the result in [1], in test [2], in test [3], in [4], in [5] and in [6] was inactive. In addition, the result in test [7], in test [8], in [11], in test [12], in test [13] and in test [17] was inactive. The AC50 in [9] was 15.9 µM (active); in test [10], 28.9 µM (active); in [14] it was 17.7 µM (active); in test [15], 8.54 µM (active); in test [16], 30.8 µM (active).

Take `CCC(C)Nc1c([N+](=O)[O-])cc(C(C)(C)C)cc1[N+](=O)[O-]` (stereo not given): the result in test [1], in test [2], in test [3], in test [4], in test [5] and in [6] was inactive. Also, the outcome in test [8], in test [12], in [13], in [14], in test [16] and in test [17] was inactive. Further, the AC50 in test [7] is 33 µM (active); in [9], 20 µM (active); in test [10], 21.5 µM (active); in test [11], 32.9 µM (active); in test [15], 15.4 µM (active).

Regarding `COc1nn(CSP(=S)(OC)OC)c(=O)s1`, the outcome in [1], in test [2], in [3], in [4], in test [5] and in test [6] was inactive. The outcome in test [7], in [8], in [9], in test [10], in [11] and in [12] was inactive. The outcome in test [13], in test [14], in [15], in test [16] and in [17] was inactive.
